Screening results from PubChem BioAssay.
A selection: hits, their analogues and other compounds. The true share with any hit is near 3.2%.
LASV entry inh – blocks Lassa virus binding to or entry into cells | Lassa virus pseudotype entry inhibition, cell reporter | Potency, µM (doses to about 37.9 µM), most hits filed as inhibitors | 300,000 tested, 1.2% active | AID 540256; calls by dose curve; tested in HEK293 cells; note: nearly all actives have a fitted effect of over 50% in size
FMDV inh – foot and mouth disease virus antiviral activity | 410,000 tested, 1.2% active | AID 1159524 | FMDV antiviral cell-based qHTS | Potency, µM (titrated, usually from 57.9 µM), actives largely listed as inhibitors; calls by dose curve; tested in HEK293T cells; note: read-out not given here; nearly all actives have a fitted effect of over 45% in size
VACV Venus inh – vaccinia inhibition (Venus reporter). Vaccinia virus Venus reporter expression, fluorescence. Potency, µM (series often up to 36.5 µM), usual class: inhibitors. 330,000 tested, 0.46% active; calls by dose curve; tested in A549 cells; note: nearly all actives have a fitted effect of over 30% in size
VACV mCherry inh – vaccinia inhibition (mCherry reporter). Vaccinia virus mCherry reporter infection, fluorescence. 310,000 tested, 0.63% active. Potency, µM (highest dose often 36.5 µM), actives largely listed as inhibitors; calls by dose curve; tested in A549 cells; note: nearly all actives have a fitted effect of over 35% in size
Marburg entry inh – blocks Marburg virus binding to or entry into cells; Marburg virus pseudotyped entry inhibition, cell reporter; Potency, µM (highest dose often 37.8 µM), usual class: inhibitors; 300,000 tested, 1.8% active; calls by dose curve; tested in HEK293 cells
Of the large screens only hits and unclear results are named; the others gave an inactive call.

COc1ccc(N(CN2C(=O)[C@@H]3[C@@H](C2=O)[C@H]2C=C[C@@H]3C2)C(=O)c2ccco2)cc1	none (no result: LASV entry inh, FMDV inh, VACV Venus inh, VACV mCherry inh)
COc1ccc([N+](=O)[O-])cc1NC(=O)Nc1ccc(OC)c(OC)c1	LASV entry inh inconclusive, FMDV inh 35µM, VACV Venus inh inconclusive, VACV mCherry inh inconclusive, Marburg entry inh inconclusive
COc1ccc(Nc2nc(N3CCOCC3)nc(N3CCOCC3)n2)cc1	none (no result: LASV entry inh, VACV Venus inh, VACV mCherry inh, Marburg entry inh)
Cc1c(Cl)c([N+](=O)[O-])nn1CCCC(=O)N1CCN(c2ccccc2)CC1	Marburg entry inh inconclusive
COc1ccc(-c2nnc3n(CCc4ccccc4)c(=O)c4ccccc4n23)c(OC)c1	LASV entry inh inconclusive, FMDV inh 28µM, Marburg entry inh 10µM
CCn1ccnc1CN(C)Cc1cn(-c2ccccc2)nc1-c1ccc(OC)cc1F	LASV entry inh inconclusive, Marburg entry inh 10µM
N#CCCN1CCN(C(=S)c2ccc(-c3cccc(Cl)c3)o2)CC1	none
CCn1c(=N)n(CC(O)COc2ccccc2)c2ccccc21 (configuration not stated)	none (no result: Marburg entry inh)
CCc1ccc(/C=C2\SC(=S)N(CCCC(=O)NC3=NCCS3)C2=O)cc1	FMDV inh 14.1µM (no result: LASV entry inh, Marburg entry inh)
O=C(c1ccncc1)c1ccc(N2CCN(C3CC(=O)N(Cc4ccccc4)C3=O)CC2)cc1 (configuration not stated)	LASV entry inh inconclusive, FMDV inh 15.8µM, VACV Venus inh inconclusive, Marburg entry inh inconclusive (no result: VACV mCherry inh)
Oc1ccccc1/C=N/Nc1cc(N2CCCC2)nc(N2CCCC2)n1	LASV entry inh inconclusive, VACV Venus inh inconclusive, VACV mCherry inh inconclusive, Marburg entry inh 2.31µM
O=C(/C=C/c1ccccc1)Nc1cc(NC(=O)/C=C/c2ccccc2)cc(C(=O)O)c1	none
CNc1ccccc1C(=O)OC(C)C(=O)Nc1ccc(Cl)cn1 (configuration not stated)	VACV Venus inh 10µM, VACV mCherry inh inconclusive
COC(=O)c1cn([C@@H]2C[C@@H](C(=O)N3CCCCCC3)N(Cc3cc4ccccc4s3)C2)nn1	none (no result: LASV entry inh, Marburg entry inh)
Cc1ccccc1NC(=O)C1CCN(S(=O)(=O)c2c(C)noc2/C=C/c2ccco2)CC1	none
C=C1C(=O)C2=CC1CCC(=O)C1(C)CCC(OC(C)=O)C(C)(C)C1CC2O (configuration not stated)	LASV entry inh 13µM, FMDV inh 7.9µM, VACV Venus inh 4µM, VACV mCherry inh 2.5µM, Marburg entry inh inconclusive
Cn1cc(Cl)nc1[C@@H](O)c1ccccc1	none (no result: LASV entry inh, FMDV inh, VACV Venus inh, VACV mCherry inh)
CCCCCCCC/C=C\CCCCCCCC(=O)NCCc1ccc(O)c(O)c1	LASV entry inh 9.2µM, FMDV inh inconclusive, Marburg entry inh 4.5µM
CCOC(=O)c1ccc(NC(=O)C2CCCN(c3ccc(Sc4ccc(C)cc4)nn3)C2)cc1 (configuration not stated)	LASV entry inh 6.3µM, Marburg entry inh inconclusive
CCc1nnc(NC(=O)c2ccc(Cl)c(S(=O)(=O)N3CCc4ccccc4C3)c2)s1	FMDV inh 25.1µM
Cc1cnccn1	none (no result: LASV entry inh, FMDV inh, Marburg entry inh)
Cc1ccc(F)cc1NC(=O)c1ccc(Cn2nc(N3CCN(c4ccccc4)CC3)ccc2=O)o1	LASV entry inh inconclusive, FMDV inh 35µM, VACV Venus inh inconclusive, VACV mCherry inh inconclusive (no result: Marburg entry inh)
COc1ccccc1CC(=O)Nc1ccccc1O	none (no result: VACV Venus inh, VACV mCherry inh)
O=C(/C=C/c1ccc([N+](=O)[O-])s1)N1CCN(c2ccccc2)CC1	none (no result: LASV entry inh, VACV Venus inh, VACV mCherry inh, Marburg entry inh)
OC(CN(c1ccccc1)c1ccccc1)Cn1cnc2ccccc21 (configuration not stated)	FMDV inh 31.6µM, VACV Venus inh inconclusive, Marburg entry inh inconclusive (no result: VACV mCherry inh)
COc1ccc(-n2c(CNC(=O)c3ccccc3C(F)(F)F)nnc2SC)cc1	none (no result: LASV entry inh, Marburg entry inh)
Clc1ccc(C(c2ccc(Cl)cc2)n2cc[n+](CC(OCc3ccc(Cl)cc3Cl)c3ccc(Cl)cc3Cl)c2)cc1 (configuration not stated)	FMDV inh inconclusive, VACV Venus inh 11µM, VACV mCherry inh inconclusive, Marburg entry inh 13µM (no result: LASV entry inh)
Cc1cc(C)c(O)c(-c2cc(C(=O)Nc3ccc(S(=O)(=O)N4CCOCC4)cc3)[nH]n2)c1	LASV entry inh inconclusive, FMDV inh inconclusive, VACV Venus inh 13µM, VACV mCherry inh 10µM, Marburg entry inh inconclusive
C[C@H]1CN=C(N(C)C)N1CC1CCC(C(C)(C)C)CC1 (some centres not stated)	FMDV inh inconclusive, VACV Venus inh inconclusive, VACV mCherry inh 7.94µM (no result: LASV entry inh, Marburg entry inh)
CC1CCC/C(=C\c2ccc(O)cc2)C1=O (configuration not stated)	none (no result: LASV entry inh, VACV Venus inh, VACV mCherry inh, Marburg entry inh)
CC(=O)OCC1=C(C(=O)O)N2C(=O)C(NC(=O)c3ccc(COc4cccc(Cl)c4Cl)o3)C2SC1 (configuration not stated)	none
COC(=O)c1ccc(OC)c(CSc2nnc(COc3cccc(C)c3)o2)c1	Marburg entry inh 16.4µM (no result: VACV Venus inh, VACV mCherry inh)
CC[n+]1c(-c2ccc(C)cc2)csc1Nc1c(C)n(C)n(-c2ccccc2)c1=O	LASV entry inh inconclusive, FMDV inh 31.6µM, Marburg entry inh inconclusive
